Test results as given in PubChem BioAssay AID504332 (National Center for Advancing Translational Sciences (NCATS), 2011).
Where “and” joins values, the source holds several entries; their conditions need not be identical. Equal entries are not always repeated. The campaign covered roughly 350,000 compounds. About 31,000 (8.9%) were called active. Another 15% or so got no clear call; they are omitted. Calls follow the shape of the dose curve; as a rule, active = well fitted inhibition curve with a large enough effect; inconclusive = small, poorly fitted or top-dose-only effect; inactive = no such curve, though single readings can be large or run the other way. The full list was thinned out, with actives kept by preference. A structure can be active in one record and inactive in another.

Molecular target: Histone-lysine N-methyltransferase EHMT2 (Homo sapiens) (UniProt Q96KQ7)
Sequence (Q96KQ7 913-1193 limits assumed): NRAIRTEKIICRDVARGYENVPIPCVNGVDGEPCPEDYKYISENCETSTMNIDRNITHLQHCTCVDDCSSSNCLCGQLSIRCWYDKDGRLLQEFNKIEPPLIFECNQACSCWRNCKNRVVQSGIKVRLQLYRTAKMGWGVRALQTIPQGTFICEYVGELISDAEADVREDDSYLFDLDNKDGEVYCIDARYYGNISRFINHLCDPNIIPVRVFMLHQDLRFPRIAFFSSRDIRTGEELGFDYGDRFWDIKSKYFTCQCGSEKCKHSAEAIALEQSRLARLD
Experiment: qHTS Assay for Inhibitors of Histone Lysine Methyltransferase G9a; also: nearly all actives have a fitted effect of over 75% in size
Conditions: G9a H3K9 monomethylation, AlphaScreen, 2 h; series mostly up to 59 µM; activity, negative = inhibition: at the top concentration
Outline: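 Quantitative HTS format: methyltransferase activity on a biotin-tagged H3K9 peptide is measured by AlphaScreen, using a rabbit anti-monomethyl-H3K9 antibody with streptavidin donor and anti-IgG acceptor beads. Final levels are 20 nM enzyme, 500 nM peptide, 20 uM SAM; 2 h RT.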
% is scaled to controls: 0 for no effect and ±100 for the full control effect; potency is read from the fitted curve at half-maximal effect.

SMILES | activity, negative = inhibition | Potency
CCOC(=O)C1CCCCN1Cc1ccc(OC)c(OC)c1OC (stereo not drawn) |  | 12.6 µM (active)
COc1ccc(-n2nc3c(c2NC(=O)c2ccc(N4C(=O)CCC4=O)cc2)CSC3)cc1 | 20.2% [at 102 µM] (inactive) | 
O=C(CN1CCc2ccccc21)NC(c1ccccc1)c1ccccc1 |  | 39.8 µM (active)
Cc1ccccc1N1CC(C(=O)Nc2nnc(SCCC3OCCO3)s2)CC1=O (stereo not drawn) |  | 25.1 µM (active)
CCN(CC(=O)Nc1c(F)cccc1F)C(=O)c1ccc(S(=O)(=O)N2CCCCC2)cc1 | 0.134% [at 12.7 µM] (inactive) | 
COc1ccc2c(c1)C(C)=CC(C)(C)N2C(=O)CNCc1ccc2c(c1)OCO2 |  | 28.2 µM (active)
O=C(Nc1ccc2nc(SCC(=O)N3CCCc4ccccc43)sc2c1)c1ccc(Cl)cc1 | -5.84% (inactive) | 
CC(=O)Nc1ccc(Nc2cc(C)nc(Nc3ccc(NC(C)=O)cc3)n2)cc1 | -6.09% [at 2.33 µM] (inactive) | 
COc1ccc([N+](=O)[O-])cc1-c1nc2ccccc2nc1-c1ccccc1 | 7.8% [at 0.501 µM] (inactive) | 
CSc1ccccc1OCc1cc(C(=O)N2C[C@H]3CC[C@H]2C3)no1 | 39.3% [at 102 µM] (inactive) | 
CCOc1ccc(S(=O)(=O)NCCC(=O)NCC2CCCO2)cc1 (stereo not drawn) | 28.8% [at 12.7 µM] (inactive) | 
COCCCC1CCN(C(=O)C2CCC(=O)N(C3CCCCCC3)C2)CC1 (stereo not drawn) | 11.5% [at 102 µM] (inactive) | 
Cc1ccc(-c2cn3c(n2)sc2cc(C(=O)NCCCc4ccccc4)ccc23)cc1 | 5.4% (inactive) | 
Cc1ccc(N(CC(=O)NCc2ccc(Cl)cc2)S(=O)(=O)N(C)C)cc1 | 2.2% (inactive) | 
Cc1ccc(S(=O)(=O)c2nnn3c2nc(N2CCN(c4ccccc4F)CC2)c2cc(Cl)ccc23)cc1C | 7.4% (inactive) | 
O=S1(=O)CCN(Cc2ccccc2Cl)CC1 | -11.6% [at 102 µM] (inactive) | 
COc1ccc(C2/C(=C(/O)c3ccccc3)C(=O)C(=O)N2C)c(OC)c1 (stereo not drawn) | -3.6% [at 0.501 µM] (inactive) | 
C=CCn1c(=S)sc2c(=O)[nH]c(C)nc21 | -0.441% [at 102 µM] (inactive) | 
CC1CCN(CC(O)COc2ccc(C(=O)c3ccccc3)cc2)CC1 (stereo not drawn) | 3.75% [at 0.501 µM] (inactive) | 
CNc1ccc([N+](=O)[O-])cc1C(=O)O | -8.97% [at 102 µM] (inactive) | 
C=CCn1c(CCc2ccc(OC(C)C)cc2)n[nH]c1=S | 9.89% [at 102 µM] (inactive) | 
CC(Sc1nnc(-c2ccccc2F)n1C1CC1)C(N)=O (stereo not drawn) | -3.42% (inactive) | 
Cc1ccc2[nH]c(=O)c(-c3nc4c(C)cccn4c3NCc3ccco3)cc2c1 | 23.2% (inactive) | 
O=C(CCNS(=O)(=O)c1ccccc1)NCCSc1ccc(Br)cc1 | 9.11% (inactive) | 
O=C(NCCS(=O)(=O)c1ccc(Br)cc1)c1ccccc1Cl | 37.8% [at 102 µM] (inactive) | 

SMILES | activity, negative = inhibition | Potency
COc1ccc(CNc2nc(-c3ccc(Cl)cc3)nn2C(=O)c2ccccc2)cc1 | 9.43% (inactive) | 
CCCCn1c(SCC(=O)N2CCCC2=O)nc2cc(S(N)(=O)=O)ccc21 | 76.1% [at 2.33 µM] (inactive) | 
Cc1ccsc1C(=O)OCC(=O)Nc1cccc(F)c1 | 19.6% [at 12.7 µM] (inactive) | 
O=C1c2cccc3cccc(c23)C(=O)N1c1cccc(O)c1 | 21.1% [at 2.33 µM] (inactive) | 
CC1Cc2ccccc2N1C(=O)CSc1nnc(-c2ccc(S(=O)(=O)N3CCCC3)cc2)n1C (stereo not drawn) | -19.1% (inactive) | 
O=C(Nc1ccc(F)cc1)N1CCN(c2ccc(F)cc2)CC1 | 1.61% [at 102 µM] (inactive) | 
Cc1ccc(O)c(NC(=O)c2cc(-c3ccco3)on2)c1 | -12.3% [at 102 µM] (inactive) | 
Cc1ccccc1CSc1nnc(-c2cccnc2)n1N | 3.07% [at 12.7 µM] (inactive) | 
O=C(COC(=O)CCc1nc2ccccc2c(=O)[nH]1)Nc1ccc(N2CCOCC2)cc1 |  | 50.1 µM (active)
COc1cccc(-n2c(=S)[nH]c3c(oc4ccccc43)c2=O)c1 |  | 44.7 µM (active)
COc1ccc(C(=O)Nc2ccc(F)cc2F)cc1 | 29.4% [at 12.7 µM] (inactive) | 
CCc1ccc(NC(=O)C(=O)NNC(=O)c2cccs2)cc1 | 18.7% [at 102 µM] (inactive) | 
COc1ccc(C(=O)Oc2ccc(-c3nnco3)cc2)cc1S(=O)(=O)N1CCOCC1 |  | 50.1 µM (active)
COc1ccc(Cn2ccn(CC(=O)Nc3cc(C)ccc3C)c(=O)c2=O)cc1 | -6.02% (inactive) | 
CC(=O)c1ccc(NC(=O)c2ccc(-n3cncn3)c([N+](=O)[O-])c2)cc1 | 15% [at 102 µM] (inactive) | 
O=C(COC(=O)Cn1cnc2ccccc21)Nc1cccc2c1C(=O)c1ccccc1C2=O |  | 12.6 µM (active)
CN(CC1CCCN(CCc2cccc(C(F)(F)F)c2)C1)C(=O)c1ccc2nc[nH]c2c1 (stereo not drawn) | -8.11% [at 102 µM] (inactive) | 
Cc1ccc(CCNC(=O)c2ccc(CS(=O)(=O)Cc3cccc(C)c3)o2)cc1 | 9.17% (inactive) | 
CCOc1ccc(CNC(=O)C2CCN(c3nnc(-n4cccc4CNc4ccc(C)cc4)s3)CC2)cc1OC | -7.99% (inactive) | 
Cc1nn(-c2ccccc2)c(Cl)c1C(=O)Nc1ccccc1 | 50.1% [at 12.7 µM] (inactive) | 
Cc1nnc(NC(=O)C(c2ccccc2)c2ccccc2)s1 | 14.6% [at 102 µM] (inactive) | 
O=C(CNC(=O)c1cccnc1)N/N=C/c1cccnc1 | -9.35% [at 102 µM] (inactive) | 
Cc1ccc(C(=O)c2c(NC(=O)c3ccncc3)sc3c2CCCC3)cc1 |  | 15.8 µM (active)
C[C@H](C(=O)CC(=O)OC(C)(C)C)[C@H](O)c1ccc(C(F)(F)F)cc1 |  | 79.4 µM (active)
CCOCCCNC(=O)c1c(NC(=O)Cc2coc3c(C)c(C)ccc23)sc2c1CCC2 | -3.27% (inactive) | 

SMILES | activity, negative = inhibition | Potency
O=C(CNC(c1ccccc1)c1ccccc1)Nc1ccc(F)cc1 | 14% (inactive) | 
COc1cccc(C(=O)N2CCC(n3nccc3NC(=O)C3CCOC3)CC2)c1 (stereo not drawn) | -5.15% [at 0.501 µM] (inactive) | 
Cc1ccsc1C(=O)NC1CCCCC1C (stereo not drawn) | 16.6% [at 12.7 µM] (inactive) | 
CCOc1ccc(CCNC(=O)COC(=O)C2CCN(c3ccc(C(F)(F)F)cn3)CC2)cc1OCC | 4.55% [at 102 µM] (inactive) | 
Cc1cc(C)cc(NC(=S)NCCc2c[nH]c3ccccc23)c1 |  | 39.8 µM (active)
COc1cc(Cl)c(C)cc1Nc1nnc(-n2nc(C)cc2C)c2ccccc12 | 28% (inactive) | 
COc1cc(OC)cc(-c2c(-c3cccs3)c3cc(-c4ccc(OC)cc4F)ccc3n2C)c1 | 2.09% [at 0.501 µM] (inactive) | 
CCOc1ccc(Cn2c(SCCCCC#N)nc3c2c(=O)n(C)c(=O)n3C)cc1OCC |  | 35.5 µM (active)
Cc1cccc(C)c1Nc1c(-c2ccccc2O)nc2ncccn12 | -7.84% [at 12.7 µM] (inactive) | 
CC(NC(=O)C1CCCN(S(=O)(=O)c2ccc(-n3cnnn3)cc2)C1)c1ccc(F)cc1 (stereo not drawn) | 11.5% [at 102 µM] (inactive) | 
CCCCNC(=O)CSc1nnc(-c2ccco2)n1C | -12.7% (inactive) | 
Cc1c(C(=O)NNC(=O)c2ccncc2)oc2ccccc12 | 1.49% [at 12.7 µM] (inactive) | 
N#Cc1ccc(C(=O)OCC(=O)NC(=O)NC2CCCCC2)cc1 | 13.4% [at 2.33 µM] (inactive) | 
O=C(NCc1ccc(F)cc1)c1ccc(Cn2c(SCc3ccc(F)cc3)nc3cccnc32)cc1 | -9.12% (inactive) | 
COc1ccc(-c2nc(CN3CCC(C(=O)NCc4ccccc4)CC3)c(C)o2)cc1OC | 3.45% (inactive) | 
Cc1ccccc1CN1CCC(C(=O)Nc2ccc(Oc3cccnc3)cc2)CC1 | 0.879% (inactive) | 
O=C(OCC(=O)N1CCCC1)c1ccc(Cl)nc1 | 4.27% (inactive) | 
COC(=O)c1ccc(NC(=O)CCc2c(C)nc3c(c(C)nn3-c3ccc(C)cc3)c2C)cc1 | -1.18% (inactive) | 
Cc1ccccc1-c1nc(CS(=O)(=O)CC(=O)Nc2cc(Cl)cc(Cl)c2)c(C)o1 | -2.38% (inactive) | 
CC(NC(=O)c1cc(Sc2ccc(F)cc2F)nc2ccccc12)c1ccccc1 (stereo not drawn) | 2.44% (inactive) | 
O=C(NC1CCCCC1)c1ccc(-c2ccc(Cl)cc2)o1 |  | 44.7 µM (active)
CCCCNC(=O)N(O)C1N(/N=C/c2ccccc2O)C(=S)SC1(C)C (stereo not drawn) | 17.2% [at 102 µM] (inactive) | 
Cn1c(SCC(=O)N/N=C/c2ccc(O)c(O)c2)nc2ccccc21 |  | 17.8 µM (active)
COc1ccc(C(=O)Nc2ccc(-n3nncc3-c3ccccc3)cc2)cc1OC | -28% (inactive) | 
Cc1occc1C(=O)Nc1nnc(-c2ccncc2)s1 | -37.1% [at 12.7 µM] (inactive) | 

SMILES | activity, negative = inhibition | Potency
Cc1ccc(S(=O)(=O)n2cccc2CO)cc1 | 0.915% [at 2.33 µM] (inactive) | 
CCOC(=O)C1CCN(S(=O)(=O)c2ccc3c(c2)N(C)C(=O)CC(=O)N3C)CC1 |  | inactive and 79.4 µM (active)
Clc1ccc(CSc2nnc(/C=C/c3ccccc3)o2)c(Cl)c1 | 19.9% (inactive) | 
COC(=O)c1cccc(-n2[nH]nnc2=S)c1 |  | 8.91 µM (active)
O=C(c1ccc2ccccc2n1)N1CCN(c2ccccc2Cl)CC1 |  | 44.7 µM (active)
COc1ccc(-c2cc3ncccc3cn2)cc1 | -3.56% [at 0.501 µM] (inactive) | 
Cc1cccc(OCCCC(=O)Nc2sc3c(c2C(N)=O)CCC(C)C3)c1 (stereo not drawn) | -6.2% (inactive) | 
Cc1ccc(S(=O)(=O)NCCNC(C)c2ccc(Br)cc2)cc1 (stereo not drawn) | -1.1% [at 12.7 µM] (inactive) | 
COc1ccc(C(=O)Nc2c(Cl)cc(Cl)cc2C(=O)N2CCC(C)CC2)cc1 | 14.3% (inactive) | 
Cc1ccc(NC(=O)CCNC(=O)c2ccc([N+](=O)[O-])cc2)cc1S(=O)(=O)N1CCOCC1 | -13.1% [at 12.7 µM] (inactive) | 
CC(Oc1ccc2ccccc2c1)C(=O)NNC(=S)NC(=O)c1ccco1 (stereo not drawn) |  | 20 µM (active)
CC[n+]1c(C)n(-c2ccccc2)c2ccc(NC(C)=O)cc21 |  | 14.1 µM (active)
CCc1nnc(SCc2c(F)cccc2Cl)c2cc3sccc3n12 | 3.16% (inactive) | 
CCCc1nnc(NC(=O)CCC(=O)NC2CC2)s1 | -1.79% [at 102 µM] (inactive) | 
COCCCNC(=S)NCCNc1nc2cc(C)c(C)cc2cc1C#N |  | inactive
COC(=O)c1cccc(NC(=O)CN2CCC(NC(=O)c3cc(OC)c(OC)c(OC)c3)CC2)c1 | -30% [at 102 µM] (inactive) | 
CCc1ccc(/C=C2\SC(N3CCOCC3)=NC2=O)cc1 |  | 50.1 µM (active)
COc1ccccc1OCCNc1cc(N2CCOCC2)ccc1[N+](=O)[O-] |  | 39.8 µM (active)
CCn1c(=O)c(=O)n(CC)c2cc(N3CCCCC3)c(NC(=O)c3cccc(F)c3)cc21 | -23.6% (inactive) | 
Cc1[nH]n(-c2ccccc2)c(=O)c1N=Nc1ccccc1C(=O)N1CCCCC1 | -2.74% (inactive) | 
N#CC1(NC(=O)COC(=O)CSc2ccc(F)cc2)CCCCC1 | 0.383% [at 102 µM] (inactive) | 
CCOC(=O)C1CCN(C(=O)Cc2c(C(=O)O)[nH]c3ccccc23)CC1 | 16% [at 2.33 µM] (inactive) | 
CCn1c(-c2ccncc2)n[nH]c1=S | -114% [at 102 µM] (inactive) | 
